# In all, about 58,000 sequences went through this assay and about 3,600 (6.2%) were called active. Cut-off read from the data, not from the text of the source: active = GI50 up to about 1.1 µM and inactive = higher. The list is a sample of the results. Results with a measured potency or affinity are listed apart.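 All cell lines were grown in 96-well plates and treated with compound for 48 hours. GI50 marks 50% less growth.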
# Test system: OVCAR-8
# Assay: NCI tumour cell line growth inhibition, 48 h
row,Substance,GI50 [µM]
1,"[Bis(aminomethyl)dimethylsilane]tetrachloroplatinum(IV), CHEMBL2146190",12
2,"mu-(1,7-nanodiamine-N,N')bis-(cis-aminedichloroplatimum (II)), CHEMBL2146215",52.6
3,"CISPLATIN, CHEMBL11359",4.52
4,"[Bis(aminomethyl)diethylsilane]tetrachloroplatinum(IV), CHEMBL2146203",3.53
5,"[Bis(aminomethyl)ethylmethylsilane]tetrachloroplatinum(IV), CHEMBL2146192",3.7
6,"[Bis(aminomethyl)tetramethylenesilane]tetrachloropaltinum(IV), CHEMBL2146189",6.01
7,"cis-Bis[[(trimethylsilyl)methyl]amino]tetrachloroplatinum(IV), CHEMBL2146191",2.44
8,"[Bis(aminomethyl)dimethylsilane]dichloroplatinum (II), CHEMBL2146201",29.8
9,"[Bis(aminomethyl)pentamethylenesilane]tetrachloropaltinum(IV), CHEMBL2146204",2.17
10,"[Bis(aminomethyl)tetramethylenesilane]dichloropaltinum(II), CHEMBL2146205",17
11,"[Bis(aminomethyl)pentamethylenesilane]dichloropaltinum(II), CHEMBL2146202",2.05
